Source: PubChem (National Center for Advancing Translational Sciences (NCATS))
HT1080-NT tox = kills 2HG-producing HT-1080-NT fibrosarcoma cells; HT-1080-NT fibrosarcoma viability, CellTiter-Glo ATP luminescence, 48 h; Potency, µM (highest dose often 46.1 µM), without a hit: top-dose activity, negative = less viability, usual class: cytotoxic; 360,000 compounds, 1.6% hits;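 note: NT is the 2HG producing partner of a matched IDH1 knockdown line; potency is the fitted concentration of half-maximal effect; 0% = DMSO-treated cells and -100% = media-only wells without cells; nearly all actives have a fitted effect of over 55% in size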
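HT-1080-NT fibrosarcoma cells (2HG-overproducing), 750 cells/well in RPMI with 5% FBS, dosed after 2 h and incubated 48 h at 37C. CellTiter-Glo luminescence normalized to DMSO and no-cell wells; concentration-response curves fitted and classed.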
DT40 TDP1 CPT = DT40-hTDP1 cell growth loss with CPT; 420,000 compounds, 12% hits; AID 686979; chicken DT40 Tdp1-/-;hTDP1 cells + 20 nM CPT, ATP luminescence, 48 h; Potency, µM (top dose mostly 46.2 µM), for the others: at the top dose activity change, negative = growth inhibition, most hits filed as inhibitors; note: potency is the fitted concentration of half-maximal effect; nearly all actives have a fitted effect of over 55% in size
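Cell growth measured by CellTiter-Glo luminescence after a minimum 48 h, 37 C compound exposure with 20 nM CPT in Tdp1-knockout DT40 cells stably expressing hTDP1, seeded 400/well; qHTS titration format.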
TDP1 cell noCPT = qHTS for Inhibitors of human tyrosyl-DNA phosphodiesterase 1 (TDP1): qHTS in cells in absence of CPT | DT40 Tdp1-/- hTDP1 cells, no CPT, ATP luminescence, 48 h | Potency, µM (highest dose often 46.2 µM), inactives show at the highest dose activity change, negative = growth inhibition, actives largely listed as inhibitors | 420,000 compounds, 15% hits | AID 686978, 2013; note: potency is the fitted concentration of half-maximal effect; nearly all actives have a fitted effect of over 55% in size
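Readout: luminescence from CellTiter-Glo after 30 min in the dark at RT. Cells: DT40 Tdp1-/- with stable hTDP1, 400/well. Exposure: compounds alone, ≥48 hr, 37 °C.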
IL1B secr inh = inhibitors of inflammasome signaling (IL-1 beta secretion). 360,000 compounds, 4.7% hits. activity change, % at 57.5 µM. THP-1 LPS/ATP IL-1B secretion, AlphaLISA, 16 h; stronger effect = lower value; in the data active = activity change below about -50%; inconclusive = mostly about -30% to -49%
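THP-1 cells pretreated 1 hr with compounds (up to 57.5 uM final), then stimulated with LPS (250 ng/mL final) plus ATP (1.25 mM final); secreted IL-1B measured by AlphaLISA after 16 hr, decreased signal indicating inhibition.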
ELG1 repair inh = inhibitors of ELG1-dependent DNA repair in HEK293T cells | HEK293T ELG1-luciferase reporter, luminescence, 16 h; DNA damage induced by 5-fluorouridine | Potency, µM (top dose mostly 46.1 µM), for inactives: at the top dose activity change, negative = inhibition, hits mostly inhibitors | 330,000 compounds, 2.3% hits | AID 504467; note: potency is the fitted concentration of half-maximal effect; nearly all actives have a fitted effect of over 55% in size
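HEK293T cells expressing luciferase-tagged ELG1 (2,000/well) received 5-Fluorouridine plus compound or DMSO for 16 hr at 37 °C. Luciferase was read by ONE-Glo luminescence after 30 min at room temperature.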
HT1080 IDH1KD tx = HT-1080 IDH1 knockdown cell toxicity (counter line) | AID 686971 | HT-1080 IDH1 knockdown viability, ATP luminescence, 48 h | Potency, µM (highest dose often 46.1 µM), without a hit: top-dose activity, negative = toxicity, actives largely listed as cytotoxic | 360,000 compounds, 2% hits;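 note: potency is the fitted concentration of half-maximal effect; 0% = DMSO wells and -100% = cell-free medium wells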
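Luminescent ATP read-out (CellTiter-Glo, 10 min at room temperature) after 48 h compound exposure at 37 °C gave viability of IDH1-knockdown HT-1080 cells. Activity was normalised to DMSO and cell-free wells, then fitted as concentration-response curves.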
The depositor's hits bear a star; ? = inconclusive; · = not tested or not shown. Sampled rows, rich in hits. Any-hit rate of the full collection: about 19%. Unless noted, calls come from the whole dose curve; as a rule, active = well fitted curve in the direction sought with a large enough effect; inconclusive = small, poorly fitted or top-dose-only effect, or another doubt; inactive = no such curve, though single readings can be large; an effect the other way counts as inactive or inconclusive. Unless noted, % is set by controls: 0 for no effect and ±100 for the full control effect.

SMILES	HT1080-NT tox	DT40 TDP1 CPT	TDP1 cell noCPT	IL1B secr inh	ELG1 repair inh	HT1080 IDH1KD tx
COc1ccc(CNc2ccc(Br)cc2)cc1	-2.7%	?	4.1%	-6.2	?	-7.9%
C[C@@H]1CN([C@@H](C)CO)C(=O)CCCn2nncc2CO[C@H]1CN(C)C(=O)Nc1cccc(Oc2ccccn2)c1	11.1%	-0.8%	-0.1%	-0.8	·	2.3%
Cc1ccc(C)c(C(=O)CSc2nc3cc(C(=O)NC4CCCC4)ccc3c(=O)n2CC2CCCO2)c1 (stereo unspecified)	·	18.4µM*	8.2µM*	·	·	·
COc1ccc(S(=O)(=O)N2CCC(C(=O)O)(c3ccccc3)CC2)cc1	13.8%	5.1%	12.8%	35.7	5.3%	17.2%
Cc1cccc(CN2C(=O)c3ccccc3S(=O)(=O)c3ccc(C(=O)N4CCN(c5cc(C)ccc5C)CC4)cc32)c1	·	-21.2%	-28.2%	·	·	·
COc1ccc(Br)cc1CN1CCN(S(=O)(=O)Cc2ccccc2)CC1	-3.1%	?	8.2µM*	7.1	-3.1%	0.7%
Cc1noc(/C=C/c2ccco2)c1S(=O)(=O)N1CCC(C(=O)NCc2ccco2)CC1	5.8%	-18.8%	?	-21.5	?	0.4%
Clc1ncc(CN2CCN(Cc3ccccc3)CC2)s1	3.6%	6.9%	11.3%	0.9	-0.7%	1.6%
Cc1cnc(CNC(=O)CC2C(=O)NCCN2Cc2ccccc2C(F)(F)F)cn1 (stereo unspecified)	-0.9%	-7.5%	0.5%	11.7	5.5%	-1.2%
Cc1ccc(S(=O)(=O)N2CCC(C(=O)Nc3ccc(S(=O)(=O)N4CCOCC4)cc3)CC2)cc1	-0.5%	?	?	19.3	·	-15.0%
CC(C)(C)c1ccc(OCCC(=O)OCC(=O)NC(=O)NC2CCCC2)cc1	?	18.4µM*	18.4µM*	-86.5*	-12.8%	?
CC(=O)c1cc(-c2ccccc2)n(CC(=O)N2CCC(C)CC2)c1C	20.3%	?	29.1µM*	2.2	-7.6%	-0.5%
Cc1noc(C)c1C(=O)OCC(=O)c1cc(C)n(Cc2ccccc2Cl)c1C	0.8%	20.6µM*	14.6µM*	23.9	?	-24.2%
OCCCNc1nc(-c2ccccc2)c2cc(Br)ccc2n1	-11.6%	?	?	-75.8*	-23.2%	-28.5%
COc1ccccc1/C=C/[C@@H]1C[C@H]2CN(Cc3cccc(Cl)c3)C(=O)[C@]23CCCN13	-11.8%	10.3µM*	20.6µM*	0.0	?	-16.9%
CC1(C)S[C@H]2[C@@H](NC(=O)C(N)c3ccccc3)C(=O)N2[C@H]1C(=O)O (stereo partly specified)	·	-0.1%	2.6%	·	·	·
CCN1CCN(CCNC(=O)CCc2c(C)c3c(C)nn(-c4ccccc4)c3n(C)c2=O)CC1	?	?	?	-61.5*	-7.1%	?
Cc1cc(C)c(NC(=O)c2oc3c(c2C)-c2[nH]ncc2CC3)c(C)c1	·	16.4µM*	20.6µM*	·	·	·
CC1CCCC(C)N1C(=O)c1cccc2c1-c1ccccc1/C2=N/O (stereo unspecified)	-7.1%	?	?	15.1	20.6µM*	-6.6%
